In PubChem BioAssay AID1347426 (Functional Genomics Laboratory (NCATS/FGL), 2020) one finds median seed-adjusted z-score data, which are given here for 69 sequences.

About 1,400 (4.5%) of roughly 31,000 sequences were called active. This is one part of a sample in which actives are shown more often than they occur. Values without a mark were called inactive.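 The calls were made as follows: active = median seed-adjusted z-score above 1 or below -1; inactive = the rest.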

The experiment can be described thus: Novel Modifiers of Survival Motor Neuron (SMN) Protein: Gene Identification via Genome-wide siRNA Screen.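 Also: luminescence tracks full-length SMN protein made from the SMN2 reporter.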 Particulars: HEK293T SMN2-luciferase reporter, siRNA knockdown, 72 h; actives lie on both sides. In short, it runs like this: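 Steps: spot 1 pmol siRNA, add Lipofectamine RNAiMax in serum-free DMEM, seed HEK293T SMN2–luciferase reporter cells; incubate 72 h at 37 °C; add ONE-Glo; normalize luminescence to control siRNA, log10, MAD. Candidates: |MAD| > 1.0.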
In the case of GGAACAAAGACUAAAAACATT against TUBB6, the median seed-adjusted z-score was 0.63.
Regarding AGACUAAACUACUCUCGAATT against WDR46, the median seed-adjusted z-score is -0.136.
For GGGUUUAUAUCGAACGCAATT against RNF144B the value was 0.642; for GCAAGAUCCCAAAUCAGCATT against ADAT1, 0.404; for AGACCACCUUCAUCCGACATT against EHD1, -0.616.
For CAGUGGAAAUAAUUACGUUTT against MDH1B the value was -1.13 (active); for GAACUAAACUUGUUAAUGATT against TRIM36, -0.262.
Next, GGAGAAUGGUUCGACUGUUTT against CKAP5: -1.87 (active).
With GAUUCAUGCAUUGAUCACATT against UBE2Z, the median seed-adjusted z-score is 0.0572.
In the case of GACUGGAAAUGAUUCGAGATT against RTCD1, the median seed-adjusted z-score is 0.0794.
Next, GACUGUGAGACUUACCAUATT against MED20: -1.66 (active); AGAUGAUUCUAGAAUCCAATT against STK32B: 0.683; CCAUGACAACUUUCACUGATT against AGFG2: -0.289.
Next, AGUUCACCCUCGUACUCUATT against FURIN: 0.0975; CCGGCUACACCUUCCGUAATT against DNAJB8: -1.09 (active).
Next, CCAGCAGCAUGGAAGUUGUTT against HSD3B7: -0.0819; GGAGAUUGUUUCACGGAAATT against TBC1D23: 0.0932.
GCCUUGAUCAAGUAACAGATT against PARD6B: the median seed-adjusted z-score was 0.315.
For CAUCUCGACUUAUUGGAAATT against WEE1 the value was -4.05 (active); for GGUCAAUUCAGUGAAGAUATT against ARL8B, -0.477.
Take GGCUGUUGGUAACCUGAGATT against TF: the median seed-adjusted z-score is 0.192.
Next, GAUCAUUGAGAACACGUAUTT against RNF121: -0.53; AGAUAAAGCGAUCUAAACUTT against ASCC3: -0.192.
As for UCUCUACAACAAAAUUUAATT against POLR2L, the median seed-adjusted z-score is -1.19 (active).
For GGUGGUCCAUGAAAAAGCATT against SOD1 the value was -0.8; for GCAGCAAAGGAAACCUAAATT against KLRC3, 0.833; for UGCUCUACAUCAACCCUGATT against FSHR, -0.462.
Next, CCCAGUCAAUCAAAGGAAATT against CD3G: -0.0274; AGAUGAAACUUCUACUGAATT against POLR2H: -2.74 (active).
Next, CGGGUAUGUUGAUAGCAUATT against FAM12B: 0.312.
On to GCAUCGCAAGAGCUGCAAATT against DPYD, for which the median seed-adjusted z-score is -0.112.
For CGCUCUACCUGAUCUGCUATT against SLC43A2 the value was -0.202; for GGUCAUACACGGGAUCUCUTT against SLC30A2, -0.402; for GUAUGUUCCACAUAAUGAATT against CYP19A1, -0.321.
For GAGUCGUUGUCCAUCUUAATT against SR140 the value was 1.16 (active); for GCUGUGAUCUCAUGGAUCATT against KLHL3, -0.237; for CUGUUAUUCUUCAUACCUATT against TAAR8, 0.0792.
Next, AGAAGUCUGUUGCUAUGCATT against GNB5: -0.535; GCAUCAGGGUCAUGGUUCATT against SCNN1D: -1.8 (active).
In the case of CCUGGAGCAUCGUAACAUUTT against F11, the median seed-adjusted z-score was -0.0319.
Next, GACAAAUGUUUGGUCAAUUTT against A2BP1: 1.17 (active).
Next, GGUGGUGAAUGAAGGUUCATT against HINT1: 0.873; GACCAGAUGUGGAUGUAAATT against MIB1: 0.
Next, CCAAGAACCCGGAGAAGUATT against EXOC7: -0.231; GCAAGACAAGUGAAGUCAATT against CNBP: -1.14 (active); GUUUCACCAUCGUUCGUGATT against PROKR2: 0.328.
GGACAAAGUCUUAACAAAATT against SLC30A10: the median seed-adjusted z-score was 0.523.
Next, AGAUUGUAGUUGUGGAUCATT against CDH15: 0.
As to CAGAUAUUAUGAAGAAUUUTT against GALNS, the median seed-adjusted z-score is 0.0287.
Next, GCUCGAUCCCUGCAGAUUATT against LCOR: -0.0435; GGCCCAUAUUCAUCUGCUATT against STYX: 0.694.
Next, GGAAUGCUCCAAAAUGGGATT against FKBP1B: -0.561; GCGUGAUCAUCGAUGUGGATT against SLC5A7: 0.624.
With GCAGCAUGCUACAACCAAATT against RNF25, the median seed-adjusted z-score was -0.0826.
Next, AGGCAUAUCUUGAAGAACATT against CIP29: -1.18 (active); CGUUCGACCUGAUCGCAAATT against ODZ2: -0.0233.
As for CAAGGUUCUUGGUUGGGUATT against ZDHHC13, the median seed-adjusted z-score was -0.381.
As to CAGCAACCAGAGGAGUAUATT against TCF20, the median seed-adjusted z-score is 0.392.
Turning to GGCGGCAAGACGUAAGGAATT against SEMA3B, the median seed-adjusted z-score is 0.000251.
GGACUACGGAGUUCGAGAATT against MGC29506: the median seed-adjusted z-score was 0.
Next, CCCACCAUGUUACAAGACATT against POLR2G: -4.19 (active).
For AGAGAGUGGUUUUUCCUCCTT against WWP2 the value was -0.685.
For GGCACGUUUUACGACAGAATT against CHEK2 the value was 0.585; for GGAACAUCGAAAUCGUGUATT against DDX6, 1.12 (active).
Take GCUCAAAUGGAGAACUAAATT against GALNT8: the median seed-adjusted z-score is -0.283.
Next, CCAUCAGUACAUAUCCGAATT against ABCA8: -0.666; AAAGAAUCAUUGUGAAAGATT against PARVA: 0.0852; ACAAAGCUGCUGUGCUAUATT against BET1: 0.394.
For GCUCUGUAAUAGUCGACUATT against TOPBP1 the value was 0.0888.
